These results are taken from PubChem BioAssay.

Values without a mark were called inactive. The list shows a part of the results. The source made the active and inactive calls.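 The calls were made as follows, unless noted: active = mean inhibition above the solvent-only control wells' mean plus 3 SD (cut at about 22% in these data); inactive = the rest.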

Test [1] in a line: StAR promoter reporter inhibitors, counter-screen for LRH-1 inverse agonist project, cell-based, luminescence, high throughput (AID 651611; in the data active = inhibition above about 28%). The following applies: StAR promoter luciferase reporter counterscreen, at 3.6 µM, stronger effect = higher value. A general note: Counterscreens check selectivity or assay interference.
Test [2] deals with Nuclear receptor subfamily 5 group A member 2 (Homo sapiens) (UniProt O00482). Briefly: NR5A2 activity suppression in reporter cells – cell-based, luminescence, confirmation (AID 651613; in the data active = inhibition above about 42%;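 also: HEK293T cells co-transfected with LRH-1 and StAR promoter luciferase reporter; 0% = vehicle wells and 100% = parental cells lacking receptor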). The note with it: cell-based LRH-1 luciferase reporter, inverse agonism; at 3.6 µM; stronger effect = higher value. A general note: Reporter assays use an easily measured gene product as a stand-in for the process of interest.
Chain of Nuclear receptor subfamily 5 group A member 2 (Homo sapiens) (O00482 whole entry, looked up): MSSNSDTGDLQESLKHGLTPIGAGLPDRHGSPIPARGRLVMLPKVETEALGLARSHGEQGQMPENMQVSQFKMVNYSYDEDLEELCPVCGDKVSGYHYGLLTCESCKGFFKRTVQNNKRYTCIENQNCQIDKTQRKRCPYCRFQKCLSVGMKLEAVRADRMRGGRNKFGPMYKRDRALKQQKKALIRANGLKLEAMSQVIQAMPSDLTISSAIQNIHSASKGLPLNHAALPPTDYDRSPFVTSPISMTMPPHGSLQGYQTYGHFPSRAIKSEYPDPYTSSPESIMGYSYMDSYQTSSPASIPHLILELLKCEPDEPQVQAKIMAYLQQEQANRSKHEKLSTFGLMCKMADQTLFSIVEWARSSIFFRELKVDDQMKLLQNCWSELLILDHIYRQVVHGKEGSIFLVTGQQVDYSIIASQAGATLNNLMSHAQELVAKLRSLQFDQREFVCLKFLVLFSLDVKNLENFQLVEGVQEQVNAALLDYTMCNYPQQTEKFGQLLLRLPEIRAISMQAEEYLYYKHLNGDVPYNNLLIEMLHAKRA

Test [3] has as its target Steroidogenic factor 1 (Homo sapiens) (UniProt Q13285). As to the kind of experiment: inverse agonism at SF1 nuclear receptor – cell-based, luminescence, high throughput, counter-screen for LRH-1 inverse agonist project (AID 651614; in the data active = inhibition above about 44%;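 also: cells cotransfected with StAR promoter reporter and SF1 expression vector; 0% = vehicle on cells with receptor and 100% = vehicle on cells lacking receptor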). The following applies: cell-based SF1 luciferase reporter, at 3.6 µM, stronger effect = higher value.
A short description of test [4]: compounds suppressing VP16-driven luciferase signal – cell-based, luminescence, high throughput, counter-screen for LRH-1 inverse agonist project (AID 651615; in the data active = inhibition above about 33%). The note with it: Gal4-VP16 luciferase reporter cells, at 3.6 µM, stronger effect = higher value.
Test [5] can be described thus: reduced OD of V66 E. coli with T4 gene 2 phage – absorbance, RecBCD inhibitor project, confirmation (AID 651982;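 active = mean inhibition over triplicates exceeding the hit threshold derived in the original primary screen, cut at about 11% in these data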). The following applies: E. coli V66 + T4 2- phage, growth OD; at 11.9 µM; stronger effect = higher value.
The nature of test [6]: bacterial growth inhibition – absorbance, high throughput, counter-screen for RecBCD inhibitor project (AID 651983; in the data active = inhibition above about 20%;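 also: E. coli strain V66 grown with compound alone and no phage infection; 0% = bacteria with DMSO vehicle only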). The following applies: E. coli viability, absorbance (OD) growth; at 11.9 µM; stronger effect = higher value.
Test [7] in a line: reduced optical density, T4-challenged addAB+ bacteria – absorbance, E. coli V3065, T4 phage, counter-screen for RecBCD inhibitor project, confirmation (AID 651984).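 Also: higher means less bacterial growth from phage killing when AddAB is blocked.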 The following applies: E. coli expressing H. pylori AddAB + T4 phage, OD growth; at 11.9 µM; stronger effect = higher value; gene 2 mutant T4, recBCD-deleted host.
The test system of test [8] is transactivating tegument protein VP16 (Human herpesvirus 1). As to the kind of experiment: compounds suppressing VP16-driven luciferase signal – cell-based, luminescence, single concentration, counter-screen for SRC2 inhibitor project (AID 652007; in the data active = inhibition above about 36%). The note with it: cell-based VP16 transactivation luciferase reporter, at 8.9 µM, stronger effect = higher value.
Test [9] deals with Nuclear receptor coactivator 2 (Homo sapiens) (UniProt Q15596). As to the kind of experiment: inhibition of GAL4-SRC2 driven luciferase expression – cell-based, luminescence, HEK293, triplicate, confirmation (AID 652008;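 active = mean inhibition above 46.5%, the solvent-only control mean plus 3 SD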;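 also: 0% = DMSO-treated cells and 100% = Gossypol at 36 µM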). The following applies: HEK293 GAL4-SRC2 luciferase reporter, at 8.9 µM, stronger effect = higher value.
Chain of Nuclear receptor coactivator 2 (Homo sapiens) (Q15596 whole entry, looked up, the tested form may be a part): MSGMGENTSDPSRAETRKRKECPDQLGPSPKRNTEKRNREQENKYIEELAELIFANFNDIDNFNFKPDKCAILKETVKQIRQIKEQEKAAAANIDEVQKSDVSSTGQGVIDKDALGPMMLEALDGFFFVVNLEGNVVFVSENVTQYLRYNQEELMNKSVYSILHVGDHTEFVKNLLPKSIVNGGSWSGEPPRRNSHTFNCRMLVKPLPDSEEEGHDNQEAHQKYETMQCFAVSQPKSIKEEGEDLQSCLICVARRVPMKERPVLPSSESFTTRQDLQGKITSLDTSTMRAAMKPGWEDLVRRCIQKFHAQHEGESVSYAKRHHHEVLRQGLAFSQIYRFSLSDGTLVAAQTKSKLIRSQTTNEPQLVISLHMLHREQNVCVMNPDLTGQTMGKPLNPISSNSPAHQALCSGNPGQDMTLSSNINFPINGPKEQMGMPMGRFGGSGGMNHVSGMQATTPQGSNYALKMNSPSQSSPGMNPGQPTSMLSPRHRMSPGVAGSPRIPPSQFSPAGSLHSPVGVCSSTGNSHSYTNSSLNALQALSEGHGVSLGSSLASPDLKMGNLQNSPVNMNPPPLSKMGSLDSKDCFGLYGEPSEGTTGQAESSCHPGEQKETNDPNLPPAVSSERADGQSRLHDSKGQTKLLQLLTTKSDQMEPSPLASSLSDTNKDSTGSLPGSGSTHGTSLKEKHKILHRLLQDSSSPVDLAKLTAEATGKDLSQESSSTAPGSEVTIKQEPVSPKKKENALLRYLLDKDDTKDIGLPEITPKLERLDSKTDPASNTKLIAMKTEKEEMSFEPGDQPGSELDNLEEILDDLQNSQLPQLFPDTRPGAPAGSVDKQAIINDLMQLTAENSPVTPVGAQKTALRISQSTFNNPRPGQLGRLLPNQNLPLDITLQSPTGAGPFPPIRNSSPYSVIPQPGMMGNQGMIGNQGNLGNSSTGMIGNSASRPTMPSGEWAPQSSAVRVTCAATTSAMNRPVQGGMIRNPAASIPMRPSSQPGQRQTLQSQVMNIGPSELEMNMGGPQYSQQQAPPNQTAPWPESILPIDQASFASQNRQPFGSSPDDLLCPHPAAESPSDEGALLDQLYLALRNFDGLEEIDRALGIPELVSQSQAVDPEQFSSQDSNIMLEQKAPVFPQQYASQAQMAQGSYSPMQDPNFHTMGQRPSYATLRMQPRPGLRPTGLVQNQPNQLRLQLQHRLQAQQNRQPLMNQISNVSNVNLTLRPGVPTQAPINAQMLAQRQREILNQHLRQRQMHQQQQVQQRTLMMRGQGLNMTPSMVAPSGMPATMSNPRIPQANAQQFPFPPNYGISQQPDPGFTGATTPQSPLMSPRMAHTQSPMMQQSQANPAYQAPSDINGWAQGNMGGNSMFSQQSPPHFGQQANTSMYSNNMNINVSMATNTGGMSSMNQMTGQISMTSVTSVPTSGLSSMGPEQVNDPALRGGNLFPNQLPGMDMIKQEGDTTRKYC

The inhibition is the drop in the measured response relative to a control, in per cent.

Chain of Steroidogenic factor 1 (Homo sapiens) (Q13285 whole entry, looked up, the tested form may be a part): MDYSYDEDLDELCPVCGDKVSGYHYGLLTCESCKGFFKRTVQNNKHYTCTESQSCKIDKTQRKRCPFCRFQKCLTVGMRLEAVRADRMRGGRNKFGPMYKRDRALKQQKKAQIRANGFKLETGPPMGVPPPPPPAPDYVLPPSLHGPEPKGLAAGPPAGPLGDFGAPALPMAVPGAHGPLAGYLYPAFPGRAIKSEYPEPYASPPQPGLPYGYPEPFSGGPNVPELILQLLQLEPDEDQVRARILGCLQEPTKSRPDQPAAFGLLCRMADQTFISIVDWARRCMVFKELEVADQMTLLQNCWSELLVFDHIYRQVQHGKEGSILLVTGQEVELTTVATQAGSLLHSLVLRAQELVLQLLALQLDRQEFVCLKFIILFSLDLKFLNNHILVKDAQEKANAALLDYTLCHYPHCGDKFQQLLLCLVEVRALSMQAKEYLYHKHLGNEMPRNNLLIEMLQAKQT

Take `Cc1nnc(SCC(=O)Nc2ccc(N3CCN(S(C)(=O)=O)CC3)cc2)o1`: the inhibition was -2.52% in [1], 50.8% (active) in [2], 50.2% (active) in [3] and -9.83% in test [4].

`CCn1cc(C(=O)NCCO)c(=O)c2cc(F)c(N3CCN(C)CC3)cc21`: the inhibition in test [5] was 103% (active); in test [6], 104% (active); in [7], 104% (active).

In the case of `S=C(NCC1COc2ccccc2O1)Nc1ccc(Br)cc1` (stereo not given), the inhibition in test [5] was 4.21%; in test [6], 5.21%; in [7] it was 6.67%.

On to `C=CCNC(=O)CSc1nc2sc(C)c(C)c2c(=O)[nH]1`, for which the inhibition in test [5] is -1.59%; in test [6], -0.91%; in test [7] it was -2.04%.

Regarding `CC(=O)NC(c1cccs1)c1cc(Br)c2cccnc2c1O` (stereo not given), the inhibition in test [5] was 10.7%; in test [6], 16.4%; in test [7], 16.1%.

Regarding `CC(=O)Nc1ccc(NC(=O)CSc2nnc(-c3ccco3)n2Cc2ccco2)cc1`, the inhibition in test [2] was 58.2% (active); in test [3], 59.9% (active).

`COc1ccc(-c2nc3c([nH]2)c(=O)n(C)c(=O)n3C)c(OC)c1`: the inhibition in test [2] was 24.5%; in test [3], 12.7%.

In the case of `O=C(N/N=C/c1ccc([N+](=O)[O-])o1)c1ccc(O)cc1`, the inhibition in test [2] is 78.3% (active); in [3], 69% (active).

Take `CCN1CCN(c2nc(Nc3cc(OC)ccc3OC)nc(Nc3cc(OC)ccc3OC)n2)CC1`: the inhibition in [5] is -0.69%; in test [6], -0.86%; in test [7] it was -2.43%.

On to `Cc1ccc(-c2cnc(C(O)c3cc(Cl)cc(Cl)c3)[nH]2)cc1` (stereo not given), for which the values for the inhibition in [5], in test [6] and in test [7] were 12.2% (active), 16.9% and 16.9%, respectively.

Consider `CC(C)(C)C(=O)Nc1c(Br)c(C2CC2)nn1-c1ccccc1`, for which the inhibition is -0.86% in [5], -0.19% in test [6] and 0.42% in test [7].

For the molecule `COc1cccc(N2CCN(CC(=O)Nc3ccc(-n4cnnn4)cc3)CC2)c1`, the inhibition in test [3] is 48.9% (active).

`CC1(C(=O)NS(=O)(=O)c2ccccc2)CCN1C(=O)C/C=C/c1ccccc1` (stereo not given): the inhibition was -4.38% in test [5], -3.55% in test [6] and -0.33% in test [7].

As for `Cc1ccc(NC(=O)Nc2nnc(-c3ccncc3)s2)cc1`, the inhibition in test [5] is 2.33%; in [6], 3.97%; in test [7], 9.8%.

On to `Cc1cccc(/C=C(\c2nc3ccccc3[nH]2)S(=O)(=O)c2ccccc2)c1`, for which the inhibition in test [1] is 43.2% (active); in test [2], 35.1%; in test [3] it was 48.8% (active); in [4], 54.1% (active); in test [8], 10.3%; in test [9], 50.5% (active).

As to `Cn1cc(C(=O)c2ccc(Cl)cc2)cc1-c1nc2ccccc2n1C`, the figures for the inhibition in test [2] and in [3] were 51.9% (active) and 49.8% (active), respectively.

As to `CCNC(=S)N(CCc1c(C)[nH]c2ccc(C)cc12)Cc1ccco1`, the inhibition was -0.28% in test [5], -0.24% in test [6] and -0.97% in test [7].

On to `CN(C)C(=O)c1cccc(COc2ccc(N3C(N)=NC(N)=NC3(C)C)cc2Cl)c1`, for which the inhibition in test [2] is 42.1% (active); in [3], 39.9%.

For the molecule `CN(C)c1ccc2nc3ccc(=[N+](C)C)cc-3sc2c1`, the values for the inhibition in test [2], in [3] and in [4] were 59.9% (active), 66.7% (active) and 52.9% (active), respectively.

Consider `CC(C)(C)C(=O)/C(=C\c1cccc([N+](=O)[O-])c1)n1cncn1`, for which the inhibition in [1] was 84.9% (active); in test [4], 85% (active).

In the case of `NC1=NC(=O)C(Cc2cccc(Cl)c2Cl)S1` (stereo not given), the results for the inhibition in test [5], in [6] and in test [7] were 0.33%, 0.21% and -2.48%, respectively.

As for `C=CCn1c(=O)c(C(=O)NCc2ccc3c(c2)OCO3)c(O)c2ccccc21`, the results for the inhibition in test [5], in [6] and in test [7] were 4.97%, 6.78% and 6.71%, respectively.

For the molecule `COC(=O)c1ccc(OCC2c3cc(OC)c(OC)cc3CCN2C(=O)c2ccco2)cc1` (stereo not given), the figures for the inhibition in test [2] and in test [3] were 52.8% (active) and 53% (active), respectively.

As for `CC1=C(C/C=C(\C)CCCC(C)CCCC(C)CCCC(C)C)C(=O)c2ccccc2C1=O` (stereo not given), the inhibition in test [5] is 0.32%; in test [6] it was 0.53%; in [7], -1.36%.

With `COc1ccc(NS(=O)(=O)c2ccc3c(c2)OCCO3)cc1OC`, the inhibition in test [1] was 10.4%; in [2], 69.7% (active); in test [3], 67.5% (active); in [4], 35.5% (active); in [8] it was 10.1%; in [9], 27.8%.

For the molecule `CC(C)(C)C(=O)/C(=C/c1cccc([N+](=O)[O-])c1)n1cncn1`, the inhibition in [1] is 87.2% (active); in [4], 83.7% (active).

As to `CNC(=O)c1cc(Oc2ccc(NC(=O)Nc3ccc(Cl)c(C(F)(F)F)c3)cc2)ccn1`, the inhibition in test [2] was 63.7% (active); in test [3] it was 69% (active); in test [8] it was 29.9%; in test [9], 58.7% (active).

As for `O=C(N/N=C/c1ccc([N+](=O)[O-])s1)c1cccnc1`, the values for the inhibition in test [1] and in test [4] were 13.9% and 7.08%, respectively.

With `CC1=C(CO)C(=O)OC([C@@H](C)C2CC[C@H]3C4C[C@H]5O[C@]56[C@@H](O)C=CC(=O)[C@]6(C)C4CC[C@]23C)C1` (stereo not given in full), the inhibition in test [1] is 67.7% (active); in [2], 66.2% (active); in test [3], 79.8% (active); in test [4], 79.6% (active); in test [8], 53.8% (active); in test [9], 41.6%.

For `O=C1c2ccccc2C2=Nc3ccccc3SC(c3ccccc3F)C12` (stereo not given), the results for the inhibition in [5], in test [6] and in test [7] were 8.51%, 8.52% and 3.38%, respectively.
